PubChem BioAssay
Active and inactive are the calls of the source.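 The calls were made as follows: active = viability at or below 10% of carrier control in both of two separate runs; inconclusive = viability at or below 10% in only one of the two runs; inactive = the rest.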

Experiment: reduced viability of SK-BR-3 breast cancer cells – cell-based, 24 h, human, pilot screen (AID 572);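 also: compound exposure lasted between 18 and 24 h rather than exactly 24 h; 100% = carrier-treated control wells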
Conditions: SK-BR-3 viability, CellTiter-Glo luminescence, at 10 µM, hits give low values

SMILES | viability
COc1cccc(C(=O)n2cnnc2N)c1OC | 120% (inactive)
O=C(Cn1c(=O)n(Cc2ccc3c(c2)OCO3)c(=O)c2ccccc21)N1CCCc2ccccc21 | 87.5% (inactive)
CC(C)[C@H](NC(=O)NC1CCCC1)C(=O)O | 103% (inactive)
COc1ccc(-c2cc3n(n2)CCc2nc4ccccc4n2-3)cc1 | 95.5% (inactive)
CCc1nc2scc(-c3ccccc3)c2c(=O)n1N | 136% (inactive)
O=S(=O)(Nc1cccc2ncccc12)c1cccs1 | 256% (inactive)
O=C(O)c1cccc(CN2C(=O)SC(Nc3ccccc3)C2=O)c1 (configuration not stated) | 110% (inactive)
Cc1nc2ccc(N3C(=O)CCC3=O)cc2[nH]1 | 100% (inactive)
COCCn1nnnc1C(c1ccc(OC)cc1)N1CCN(c2ccccc2F)CC1 (configuration not stated) | 100% (inactive)
O=S(=O)(c1ccc2nc(Cc3cccc(C(F)(F)F)c3)[nH]c2c1)N1CCOCC1 | 104% (inactive)
Cc1nnc(SCC(=O)N(C(C)C)C(C)C)nc1C | 75.5% (inactive)
O=C(NC1CCCCC1)C1CC(O)CN1C(=O)OCc1ccccc1 (configuration not stated) | 88% (inactive)
CCOC(=O)c1ccc(CC2S/C(=C(\C#N)C(C)=O)NC2=O)cc1 (configuration not stated) | 91.5% (inactive)
COc1ccc(C2CC(=O)C(C=NCCN3CCOCC3)=C(O)C2)cc1 (configuration not stated) | 87.5% (inactive)
CN1C(=O)CCC1(O)c1ccccc1 (configuration not stated) | 89% (inactive)
O=c1[nH]c(/C(=N\O)c2ccccc2)no1 | 93.5% (inactive)
COC(=O)C1=C(N)Oc2cc(C)[nH]c(=O)c2C1c1ccncc1 (configuration not stated) | 132% (inactive)
